Reference: PubChem BioAssay (NCI)
Compounds without any hit were thinned out: in the full panel of roughly 83,000, 20% have a hit.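 The test compound was applied at a single concentration to cells in 96-well plates for 48 hours, and percent growth was recorded.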 Unmarked numbers belong to inactive results. Activity calls are given as the source filed them. The calls were made as follows: active = growth percent below 10; inactive = the rest.

system: HL-60(TB) leukemia; assay: NCI-60 one-dose screen, 48 h (100 = growth as untreated, 0 = no growth, -100 = all killed); conditions: 10 µM unless noted

Structure (SMILES)	growth
N#Cc1cccc(CN2CCC3=C(C2)C(=O)N(Cc2ccc(Cl)cc2)C2=NCCN23)c1	16.2%
CS(=O)(=O)c1ccc(-c2nn(-c3ccccc3)cc2/C=N/NC(=O)c2ccncc2)cc1	81.1%
COc1ccc(NC(=O)Nc2ccc3c(ccn3C(=O)c3cccc(F)c3)c2)cc1	85.2%
CN1CCN(c2nc(-c3csc(-c4ccncc4)n3)cc3ccccc23)CC1	32.2%
COc1cccc(COc2ccc(/C=C3/C(=O)Nc4cc(Cl)ccc43)cc2)c1	105%
CN1CCN(Cc2ccc(NC(=O)c3cncc(C#Cc4cnc5ccc(OCCCS(C)(=O)=O)nn45)c3)cc2C(F)(F)F)CC1	-6.31% (active)
CC(O)c1cccc(/C(N)=N/C(N)=N/c2nc3ccccc3s2)c1 (stereo not drawn)	84.5%
COc1ccc(-c2cc(-c3cccc4ccccc34)n3c(n2)nc2ccccc23)cc1	-0.785% (active)
CCOC(=O)c1c(NC(=O)c2ccc(C(C)(C)C)cc2)sc2cc(OCCN3CCCCC3)ccc12	27.1%
O=[N+]([O-])c1ccc(-c2nnc(SCc3ccc(O)c4ncccc34)n2-c2ccccc2)cc1	32.5%
C/C(=C(/C)C1CC1CCN(C(=O)c1ccccn1)S(=O)(=O)c1ccc(C)cc1)C1CCCCC1 (stereo not drawn)	97.4%
CCn1c2ccc(/C=N/N(C)S(=O)(=O)CCN(C)C)cc2c2cc(/C=N/N(C)S(=O)(=O)CCN(C)C)ccc21	42.5%
Cc1cccc(/C=C/c2nn3c(-c4ccco4)nnc3s2)c1	86.2%
